# Shown are actives, neighbours in structure and some others; about 1.6% of the full set was active somewhere.
# Epigenetic mod = epigenetic modulators derepressing GFP locus in mouse cells. AID 597. mouse C127i GFP locus derepression, cytometry, 30 h. Potency, µM (top dose mostly 46.1 µM), for the others: at the highest dose GFP derepression (activation). 68,000 compounds, 0.09% hits; note: % of control where 0% means no effect
#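 Locus derepression in mouse mammary C127i cells whose integrated CMV-GFP reporter is normally silent; GFP expression after 30 h compound treatment was quantified by counting fluorescent cells.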
# Peg3 imprint = induces erasure of genomic imprints in mouse ES cells; Potency, µM (titrated, usually from 60.7 µM), for the others: top-dose activity change, positive = activation, hits mostly activators; AID 1948; mouse ES Peg3-LacZ reporter, beta-gal luminescence, 40 h; 110,000 compounds, 0.02% hits; note: potency is the fitted concentration of half-maximal effect
#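 Each well holds 300 Peg3LacZ-Neo (maternal) female ES cells incubated 40 h at 37C, 5% CO2. LacZ is measured by BetaGlo luminescence, with AC50 and maximum efficacy derived from dose-response curves.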
# p53ts 32C tox = p53ts cell cytotoxicity, permissive temperature; H1299-p53A138V at 32C, ATP luminescence viability, 24 h; Potency, µM (doses to about 46.1 µM), for inactives: top-dose activity change, negative = cytotoxicity, hits mostly cytotoxic; 130,000 compounds, 0.93% hits;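 note: potency is the fitted concentration of half-maximal effect; 0% = DMSO and -100% = full killing by reference compound; nearly all actives have a fitted effect of over 55% in size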
#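 Cells: H1299 p53ts (A138V), 600/well, pre-incubated 16–30 h at 37C. Cpd up to 46 uM, 24 h, 32C. Readout: ATPlite luminescence, 20 min RT. Normalization: DMSO vs tamoxifen 100 uM. AC50 by Hill equation.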
# p53ts 39C tox = p53ts cell cytotoxicity, nonpermissive temperature; H1299-p53A138V viability at 39C, ATP luminescence, 24 h; Potency, µM (series often up to 46.1 µM), for the others: at the highest dose activity change, negative = cell killing, most hits filed as cytotoxic; 130,000 compounds, 1.5% hits; AID 902; note: potency is the fitted concentration of half-maximal effect; % is set by controls: 0 for no effect and ±100 for the full control effect; nearly all actives have a fitted effect of over 55% in size
# HBB splice mod = alters splicing of the hemoglobin beta chain | AID 925 | HBB splicing reporter cell assay, activation; EGFP reporter with mutant IVS2-654 intron; response scale: normalised to 500 nM splice-correcting PNA | Potency, µM (series often up to 46.1 µM), inactives show at the highest dose activation, hits mostly activators | 65,000 compounds, 0.06% hits; note: potency is the fitted concentration of half-maximal effect; 0% is about no effect
#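 Compounds were applied for 2 days to HeLa EGFP-654 cells, 500/well in Optimem with 2% FCS. The reporter's EGFP is disrupted by mis-splicing of beta-globin intron IVS2-654. Readout: summed well GFP fluorescence from 488 nm laser scanning; reference was 500 nM antisense […] 654 PNA.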
# UbGFP stabilizer = proteasome inhibitors stabilizing ubiquitin-GFP reporter; 67,000 tested, under 10 active; Potency, µM (top dose mostly 45.9 µM), for inactives: top-dose activation (GFP accumulation), hits mostly activators; AID 526; Ubiquitin-GFP reporter cells, proteasome inhibition, GFP fluorescence; response scale: untreated = 0%, 10 µM MG-132 = 100%; active = well fitted activation curve with a large enough effect, not every such curve was filed as active; inconclusive = small, poorly fitted or top-dose-only effect, or another doubt; inactive = no such curve, though single readings can be large or run the other way; note: potency is the fitted concentration of half-maximal effect
#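 Proteasome blockade was scored as a rise in GFP-expressing U2OS cells carrying a ubiquitin(G76V)-GFP construct, imaged after 4 hr compound treatment at 37 °C across a 46 uM–2.9 nM series.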
# Numbers without * were called inactive; u = inconclusive; x = no result given; [ ] = remark or other dose. Unless noted, calls come from the whole dose curve; as a rule, active = well fitted curve in the direction sought with a large enough effect; inconclusive = small, poorly fitted or top-dose-only effect, or another doubt; inactive = no such curve, though single readings can be large; an effect the other way counts as inactive or inconclusive.
SMILES,Epigenetic mod,Peg3 imprint,p53ts 32C tox,p53ts 39C tox,HBB splice mod,UbGFP stabilizer
Cc1ccc(-c2nc3ccccc3s2)cc1NC(=O)COc1ccccc1,x,-11.7%[10.9 µM],-9.0%,-24.8%,x,x
COc1cccc(/C=N/n2c(C)c3c(C)nnc(C)c3c2C)c1O,0.0%,-25.4%,u,u,0.3%,-2.0%
Cc1ccc(CN(C(=O)c2ccccc2F)c2ccccn2)o1,x,-8.1%[10.9 µM],-4.1%,-9.3%,x,x
COc1ccc(-c2cc(C(=O)Oc3ccc(C)c(C)c3)c3ccccc3n2)cc1,x,-8.1%[10.9 µM],-15.1%,-18.5%,x,x
Cc1csc2nc(-c3ccc(NS(=O)(=O)c4cccc(F)c4)cc3)cn12,x,3.8%[10.9 µM],8.3%,-3.7%,x,x
Cc1cc(C)cc(NC(=O)CCc2c(C)nc3nc(CNC(=O)c4cccc(F)c4)nn3c2C)c1,x,-7.9%[10.9 µM],-14.5%,u,x,x
COc1ccc(-c2[nH]ncc2C(=O)NCc2ccccc2C)cc1,x,u,2.7%,3.7%,x,x
COc1ccccc1C(=O)Nc1ccc2c(c1)nc(CCNC(C)=O)n2C,0.0%,-13.5%,12.6µM*,12.6µM*,-0.7%,2.5%
CCOc1cccc2cc(-c3nc4ccc(C(=O)O)cc4[nH]3)c(=O)oc12,x,-77.4%[10.9 µM],u,15.8µM*,x,x
COc1ccc(N2CC3=C(C2=O)C(c2ccc(O)c(OC)c2)NC(=O)N3C)cc1 (stereo unspecified),x,-8.5%[10.9 µM],-2.9%,15.0%,x,x
COc1ccccc1C(=O)Nc1ccc2c(c1)OCCO2,-0.1%,x,15.8µM*,15.8µM*,x,1.8%
Cc1ccc(/C=C/c2nc3ccccc3n2S(=O)(=O)c2cccc(Cl)c2)cc1,x,-83.9%[10.9 µM],3.16µM*,3.16µM*,x,x
COc1cc(NC(=O)CCc2c(C)nn(-c3ccc(N4CCCCC4)nn3)c2C)cc(OC)c1OC,x,-16.3%[10.9 µM],u,u,x,x
O=c1/c(=C/c2ccccn2)sc2nc3ccccc3n12,1.5%,7.2%,10µM*,u,-1.8%[0.0738 µM],11.9%[9.17 µM]
COc1ccc(-c2c(=O)n(OCc3ccccn3)c3ccccc3[n+]2[O-])cc1OC,-2.7%,-7.8%,11.4%,14.0%,-1.1%,-2.2%
CCOc1ccc(S(=O)(=O)NCC(c2cccs2)S(=O)(=O)c2ccc(C)cc2)cc1 (stereo unspecified),x,-9.2%[10.9 µM],32.7%,52.7%,x,x
COc1ccc(OCC(=O)Nc2cc(-c3nc4ccccc4s3)ccc2C)cc1,x,-15.5%[10.9 µM],-24.5%,15.8µM*,x,x
COc1ccc(-n2c(=O)c(-c3cccs3)nc3cnc(Nc4ccccc4)nc32)cc1,-2.7%[9.22 µM],11.4%,-20.2%,-5.1%,10.4%,19.9%
COc1ccccc1NC(=O)CN1CCN(CC(=O)Nc2ccc3c(c2)OCCO3)CC1,0.2%,-6.7%,9.5%,25.1µM*,-1.2%,2.9%
COCCCNc1ncnc2c1cnn2-c1ccc(F)cc1,x,-15.1%[10.9 µM],u,10µM*,x,x
Fc1ccc(-c2nnc(NC3=NCCCCC3)o2)cc1,0.0%,-92.0%,3.98µM*,3.98µM*,-0.8%,6.0%
Cc1cccc(N2C(=O)c3cccc4c(N(C)CCO)ccc(c34)C2=O)c1,0.0%,-11.2%,-7.0%,30.9%,20µM*,-4.2%[9.17 µM]
CCOc1ccc2nc(N3CCCC(C(=O)NCCCN4CCOCC4)C3)sc2c1 (stereo unspecified),2.3%,-18.7%,10µM*,-28.6%,-0.6%,6.4%
COc1ccc(-c2cc(C(=O)OCC(=O)N3CCCC3)c3ccccc3n2)cc1,-1.9%,-43.0%,12.6µM*,6.31µM*,2.4%[57.5 µM],-3.3%
CC(C)Oc1ccc(/C(O)=C2/C(=O)C(=O)N(CCCN3CCOCC3)C2c2ccncc2)cc1 (stereo unspecified),-1.6%,-6.9%,-6.2%,1.8%,-6.5%,10.5%
N#C/C(=C\c1ccc(Cl)cc1)C(=O)NCC1CCCO1 (stereo unspecified),x,-12.5%[10.9 µM],-11.2%,-8.3%,x,x

# High-throughput results: PubChem, National Center for Advancing Translational Sciences (NCATS)
